Anesthetic bind: qHTS Assay for Identification of Novel General Anesthetics. Ferritin light chain (Equus caballus), P02791. apoferritin/1-aminoanthracene competitive binding, fluorescence. Potency, µM (highest dose often 77.5 µM), for the others: top-dose activity change, negative = displacement, usual class: inhibitors. 0.074% of 350,000 active. AID 485281, 2010; also: potency is read from the fitted curve at half-maximal effect; % is scaled to controls: 0 for no effect and ±100 for the full control effect; nearly all actives have a fitted effect of over 20% in size
Target sequence (P02791 2-175 limits assumed): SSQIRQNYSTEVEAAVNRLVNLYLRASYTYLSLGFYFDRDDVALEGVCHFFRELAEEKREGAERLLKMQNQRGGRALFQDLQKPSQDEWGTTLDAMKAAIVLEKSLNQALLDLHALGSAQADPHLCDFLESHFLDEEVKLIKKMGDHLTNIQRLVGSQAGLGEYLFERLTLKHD
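Concentration-response curves derived by four-parameter Hill fitting of normalized fluorescence, where compounds displaced 1-AMA from 10 uM horse apoferritin following a brief 10 min room-temperature incubation; propofol titration acted as positive control.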
LDHA block: qHTS assay for inhibitors of human lactate dehydrogenase; activity change, % (values are at about 110 or 230 µM); AID 1347041, 2019; L-lactate dehydrogenase A chain (Homo sapiens), P00338; purified LDHA, NADH/diaphorase-resazurin fluorescence; stronger effect = lower value; 0.15% of 480,000 active; in the data active = activity change below about -30%; inconclusive = mostly about -25% to -30%;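 also: plate controls were DMSO wells for no effect and wells without enzyme for full effect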
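Resorufin fluorescence (ex540/em590), read at 0 and 20 min after diaphorase/resazurin addition, reports the NADH left after a 5 min room-temperature reaction of 2 nM human LDH5 with 0.06 mM NADH and 0.2 mM pyruvate.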
miR-21 act: qHTS Assay for Modulators of miRNAs and/orActivators of miR-21; HeLa miR-21 FLuc reporter, luciferase, 48 h; Potency, µM (titrated, usually from 38.3 µM), without a hit: at the highest dose activity change, positive = activation, usual class: activators; 340,000 tested, under 10 active; AID 2288, 2010;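 also: % of control where 0% means no effect; miR-21 action dims this reporter so a rising signal means less miR-21 action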
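HeLa cells stably expressing CMV-driven firefly luciferase with a downstream miR-21 binding sequence, endogenously expressing miR-21, were treated with titrations (up to about 40uM final) for 48 hours at 37 degree Celsius. Luciferase luminescence was read after lysis.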
Numbers without * were called inactive; ? = inconclusive; / = no result given. Shown are actives, neighbours in structure and some others; about 0.2% of the full set was active somewhere. Unless noted, calls follow the shape of the dose curve; as a rule, active = well fitted curve in the direction sought with a large enough effect; inconclusive = small, poorly fitted or top-dose-only effect, or another doubt; inactive = no such curve, though single readings can be large; an effect the other way counts as inactive or inconclusive.

SMILES	Anesthetic bind	LDHA block	miR-21 act
CCCCn1c(CN2CCc3ccccc3C2)nc2c1c(=O)[nH]c(=O)n2Cc1ccccc1	/	7.6	/
CCCCCCCCCS(=O)(=O)N/N=C/c1cccc([N+](=O)[O-])c1	7.08µM*	1.8	3.8%
CC(=O)Nc1sc2c(c1-c1ccc(C(=O)O)cc1)CCNC2	/	5.9	/
CC(=O)c1ccc(NS(=O)(=O)c2ccc(-c3ccc(C)cc3)cc2)cc1	/	5.8	/
Cc1ccc(Cl)cc1NC(=O)Nc1cn(CC(C)C)c(=O)c2ccccc12	?	-39.9*	-5.8%
CCN(CC)S(=O)(=O)c1ccc(C(C)NCC(=O)Nc2ccccc2C(=O)NC2CC2)cc1 (centres undefined)	/	-8.7	/
Clc1ccc(CSc2c[nH]c3ccccc23)cc1	/	3.2	/
COc1cc(OC)cc(C(=O)Nc2ccc3oc(-c4ccccc4Cl)nc3c2)c1	/	3.7	/
CCc1ccc(-c2csc(NC3OC(=O)c4c3ccc(OC)c4OC)n2)cc1 (centres undefined)	/	-3.3	/
COCCNC(C(=O)Nc1ccc([N+](=O)[O-])cc1Br)c1ccccc1 (centres undefined)	-16.8%	3.1	-2.1%
CCOc1ccccc1OCCOCCN1CCN(Cc2ccccc2)CC1	-6.4%	-31.1*	3.9%
O=C(c1ccccc1)c1ccc(OCCOCCN2CCN(Cc3ccccc3)CC2)cc1	-13.4%	?	10.2%
CCCCNC(C(=O)Nc1ccc([N+](=O)[O-])cc1Br)c1ccccc1 (centres undefined)	-3.9%	-31.5*	8.5%
Cc1ccsc1/C=C/C1=Cc2c(sc(N)c2C#N)C(C)(C)C1	/	15.9	/
O=C1CCCN1c1cccc(-c2csc(-c3ccsc3)n2)c1	/	-1.0	/
Cc1[nH]c2ccccc2c1C(=O)COC(=O)c1ccccn1	/	18.8	/
CCONC(=O)c1ccc2c(c1)NC(=O)CS2	/	2.9	/
Cc1nc(C)c(-c2ccc(SCC(=O)Nc3ccccc3F)nn2)s1	22.4µM*	-0.4	?
CCCCCCCCCCS(=O)(=O)N/N=C/c1cccc([N+](=O)[O-])c1	/	12.3	/
CCCCc1nc2ccccc2c(NC(=O)CN2CCCC2)c1CCC	-8.2%	-34.8*	-5.2%
Cc1ccc(-c2ccc(=O)n(CC(=O)N3CCN(c4cccc(C)c4)C(C)C3)n2)cc1 (centres undefined)	25.1µM*	1.5	9.6%
C[C@H]1CN([C@@H](C)CO)C(=O)c2cc(Br)cnc2O[C@@H]1CN(C)C(=O)CN(C)C	/	-37.1*	/
CCOC(=O)Cc1cc(=O)n2[nH]c(NCc3ccc(OC)cc3)nc2n1	/	-0.9	/
O=C(N/N=C/c1cc(Br)cc(Cl)c1O)c1ccc2c(c1)OCO2	/	-31.9*	/
Cc1ccccc1CN(C)CCc1ccccn1	-4.2%	-32.1*	3.3%
SMILES	Anesthetic bind	LDHA block	miR-21 act
COc1ccc(OC)c(C2C(C(=O)c3ccco3)=C(O)C(=O)N2c2nc3ccc(F)cc3s2)c1 (centres undefined)	/	-2.0	/
S=C(N/N=C1/CC2C=CCC12)NC1CCCCC1 (centres undefined)	/	-1.1	/
CCN(CC)C(=O)c1ccc(-n2nc(C)c(-c3ccc(C)cc3)c2NC(C)=O)cc1	/	-9.1	/
CCCCCCCCCCS(=O)(=O)N/N=C/c1ccc(O)cc1	15.8µM*	-6.0	0.0%
Cc1nonc1OCCNc1ccc([N+](=O)[O-])cc1[N+](=O)[O-]	-6.6%	-4.0	-14.9%
O=C(Cn1ncc2c1-c1ccccc1OC2)Nc1cccc(Cl)c1	-22.0%	-15.6	3.3%
CCOc1cc(CN2CCCCCC2c2ccccc2Cl)ccc1OCC(N)=O (centres undefined)	/	3.2	/
Cc1ccc(N2C(=O)N(CC(=O)NCc3ccccc3)c3ccccc3S2(=O)=O)c(C)c1	/	2.9	/
Cc1cc(S(=O)(=O)Nc2ccc(F)cc2)ccc1OCC(=O)NCc1ccc2c(c1)OCO2	/	8.9	/
CCC(=O)c1ccccc1OCCCn1cncn1	-5.1%	-4.4	-8.6%
O=C(CSc1nnc(-c2ccccc2F)n1C1CC1)c1cc2ccccc2o1	/	-0.7	/
CCC(=O)c1ccccc1OCCN1CCN(Cc2ccccc2)CC1	-9.2%	-33.9*	-1.7%
CN(C)CCCNCC(=O)c1c(-c2ccccc2)n(C)c2ccccc12	-2.9%	-36.6*	-11.9%
CC(C)OC(=O)c1c(-c2ccccc2)c(-c2ccccc2)nn(C)c1=O	?	-1.5	11.7µM*
COc1ccc(NS(=O)(=O)c2cc(-c3n[nH]c(=O)c4ccccc34)ccc2C)cc1	/	9.7	/
NS(=O)(=O)c1ccc(NC(=O)Cn2ncc3c2-c2ccccc2OC3)cc1	6.1%	-33.5*	-10.1%
C[C@@H]1CN([C@@H](C)CO)C(=O)c2cc(Br)cnc2O[C@@H]1CN(C)C(=O)CN(C)C	/	1.1	/
O=C(Oc1ccc2c(-c3cc4cc(Br)ccc4oc3=O)cc(=O)oc2c1)N1CCOCC1	/	3.3	/
Cc1nonc1OC(C)CNc1ccc([N+](=O)[O-])cc1 (centres undefined)	31.6µM*	-7.9	-8.7%
COC(=O)c1c(-c2ccccc2)c(-c2ccccc2)nn(C)c1=O	-18.4%	-4.0	8.0%
CCOc1ccccc1CN1CCCCCC1c1sccc1C (centres undefined)	/	-30.8*	/
N#CCC(=O)Nc1ccc(N2CCOCC2)cc1	/	6.1	/
CCCCc1nc2ccccc2c(NC(=O)CNC(C)(C)C)c1CCC	-16.3%	?	0.7%
Cc1nc(C)c(-c2ccc(SCC(=O)Nc3ccc(F)cc3F)nn2)s1	-10.0%	-2.8	10.5%
CSc1nc(-c2ccccc2)c2ccccc2n1	/	-0.6	/
SMILES	Anesthetic bind	LDHA block	miR-21 act
CCCN1C(=O)c2ccccc2NC1c1ccc(OC)c(COc2ccc([N+](=O)[O-])c(C)c2)c1 (centres undefined)	/	-58.9*	/
Cc1cc(C)c(S(=O)(=O)Nc2ccc3oc(C)nc3c2)c(C)c1	/	22.1	/
O=C(O)c1cnc(-c2ccccc2)nc1Sc1ccccc1Cl	-5.8%	-30.9*	-8.8%
Cc1cccc(CN(C)CCc2ccccn2)c1	-9.4%	-22.1	-0.5%
Cc1nnc(SCC(=O)Nc2ccc(S(N)(=O)=O)cc2)n(N)c1=O	/	-39.2*	/
CCCCCCCCCCS(=O)(=O)N/N=C/c1ccc2c(c1)OCO2	/	1.7	/
COc1ccc(C2Nc3ccccc3C(=O)N2Cc2ccco2)cc1COc1ccc([N+](=O)[O-])cc1 (centres undefined)	?	-0.8	12.3%
CC(C)c1ccc(-n2nnnc2SCCCn2c(=O)c3c(ncn3C)n(C)c2=O)cc1	/	-7.7	/
COc1ccccc1OC(C(=O)NC1CC1)c1ccccc1 (centres undefined)	/	-30.3*	/
CC(C)CCNC(N)=S	/	-1.3	/
Cc1ccc(C2CC(=O)c3cn4nc(C(F)(F)F)nc4nc3C2)cc1 (centres undefined)	/	9.5	/
Cc1ccc(NC(=O)Nc2cn(CC(C)C)c(=O)c3ccccc23)c(C)c1	/	-21.5	/
CCC(CCC(C)C1CCC2C3CCC4CC(O)CC[C@@]4(C)C3CC[C@@]12C)C(C)C (some centres undefined)	1.9%	/	/
